G9a block: blocks human histone lysine methyltransferase G9a | G9a H3K9 monomethylation, AlphaScreen, 2 h | Potency, µM (highest dose often 102 µM), for the others: top-dose activity, negative = inhibition, hits mostly inhibitors | hit rate 8.8% among 350,000 | AID 504332; also: potency is read from the fitted curve at half-maximal effect; nearly all actives have a fitted effect of over 75% in size
Target sequence (Q96KQ7 913-1193 limits assumed): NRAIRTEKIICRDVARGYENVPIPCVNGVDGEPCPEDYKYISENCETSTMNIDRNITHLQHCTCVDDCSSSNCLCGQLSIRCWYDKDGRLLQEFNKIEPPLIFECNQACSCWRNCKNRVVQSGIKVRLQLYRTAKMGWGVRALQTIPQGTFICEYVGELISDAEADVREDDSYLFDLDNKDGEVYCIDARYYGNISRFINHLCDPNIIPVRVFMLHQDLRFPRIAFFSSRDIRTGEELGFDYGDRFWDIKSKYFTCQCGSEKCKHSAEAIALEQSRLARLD
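Compounds were preincubated with 20 nM G9a for 15 min, after which biotinylated H3K9 peptide (500 nM) and SAM (20 uM) started a 2 h room-temperature reaction. Monomethylated product was quantified by antibody-based AlphaScreen chemiluminescence.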
Tau ThT inhib: blocks human tau fibril formation measured by thioflavin T; P10636; recombinant tau K18 P301L, heparin-induced fibrillization, ThT fluorescence; Potency, µM (series often up to 57.4 µM), inactives show at the highest dose activity, negative = inhibition, usual class: inhibitors; hit rate 2.1% among 270,000; also: potency is read from the fitted curve at half-maximal effect; nearly all actives have a fitted effect of over 55% in size
Target sequence (P10636 561-689 P618L limits assumed): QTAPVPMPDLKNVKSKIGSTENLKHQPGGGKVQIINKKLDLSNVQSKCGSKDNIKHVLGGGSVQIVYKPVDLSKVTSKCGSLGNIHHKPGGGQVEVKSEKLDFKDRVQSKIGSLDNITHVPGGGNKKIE
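ThT emission at 510 nm, taken 1 hr after adding 30 uM dye, quantifies aggregates formed when 20 uM heparin acts on human tau K18 P301L for 6 hr at 37 C.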
Sfp PPTase inh: blocks B. subtilis Sfp PPTase activity; Q9F4F7; Biochemical Sfp PPTase activity, qHTS; Potency, µM, for inactives: largest response in the series, negative = inhibition, most hits filed as inhibitors; hit rate 3.5% among 310,000; AID 1490;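 also: the enzyme is Sfp with the accession as filed and its product quenches rhodamine fluorescence; potency is read from the fitted curve at half-maximal effect; 0% = enzyme reaction without inhibitor and -100% = no enzyme wells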
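With Hepes-Na pH 7.6 buffer containing 10 mM MgCl2, Sfp (15 nM) modified BHQ-2-YbbR (12.5 uM) using rhodamine-CoA (5 uM). Two reads 30 minutes apart at 525/598 nm yielded each well's rate.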
Tau fibril FP: inhibitors of human tau fibril formation; P10636; K18 P301L tau heparin fibrillization, Alexa594 FP, 6 h; Potency, µM (titrated, usually from 57.7 µM), for inactives: at the top dose activity, negative = inhibition, most hits filed as inhibitors; hit rate 0.39% among 280,000; AID 1468; also: potency is read from the fitted curve at half-maximal effect; nearly all actives have a fitted effect of over 55% in size
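K18 P301L tau (15 uM unlabeled/0.24 uM Alexa 594-labeled, final) + compound + heparin 20 uM final; 100 mM NaOAc pH 7; 6 hr 37 C; ThT 30 uM final added, 1 hr RT; FP ex 555/em 632 nm.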
Coupling enz: coupling enzyme interference in Giardia aldolase counter-screen | coupling enzyme system counterscreen, AmpLite Red fluorescence | activity change, negative = inhibition, % at 58.2 µM, hits read low | hit rate 0.67% among 290,000; in the data active = activity change below about -30%
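First, compound is pin-transferred into glyceraldehyde-3-phosphate coupling-enzyme reagent at 57.5 uM final and held 10 min at RT. Next, substrate, coupling system and AmpLite Red are added. After 20 min RT, fluorescence (525/598 nm) is read.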
Tau fluor cs: counter-screen for tau fibril formation inhibitors; tau K18 P301L Alexa594 fluorescence, heparin fibrillization; Potency, µM (series often up to 57.7 µM), inactives show at the top dose activity change, negative = decrease; hit rate 0.93% among 280,000; AID 1463; also: potency is read from the fitted curve at half-maximal effect; nearly all actives have a fitted effect of over 55% in size
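Human tau K18 P301L (15 uM unlabeled, 0.24 uM Alexa 594-labeled) in 100 mM sodium acetate pH 7 with 20 uM heparin, 6 hr at 37 C. ThT 30 uM added, 1 hr ambient; Alexa 594 FP and total fluorescence read at 555/632 nm.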
Numbers without * were called inactive; ! = repeats disagree; [ ] = dose if it differs, or a comment. A selection: hits, their analogues and other compounds. The true share with any hit is near 11%. Unless noted, calls follow the shape of the dose curve; as a rule, active = well fitted curve in the direction sought with a large enough effect; inconclusive = small, poorly fitted or top-dose-only effect, or another doubt; inactive = no such curve, though single readings can be large; an effect the other way counts as inactive or inconclusive. Unless noted, % is scaled to controls: 0 for no effect and ±100 for the full control effect.

How did CC1CN(/C(=N\S(=O)(=O)c2ccccc2)c2ccccc2)CC(C)O1 (centres undefined) do in these assays?
G9a block: inconclusive; Tau ThT inhib: -3.0%; Sfp PPTase inh: 7.9%; Tau fibril FP: -2.3%; Coupling enz: 3.9; Tau fluor cs: -7.9%

What do the screens show for `COc1ccc(Cn2c3nc4ccccc4nc3c3c(=O)n(Cc4ccco4)c(C)nc32)cc1`?
G9a block: inconclusive; Tau ThT inhib: inconclusive; Sfp PPTase inh: 7.94µM*; Tau fibril FP: -6.0%; Coupling enz: -6.1; Tau fluor cs: -7.5%

Results for Cc1cc(C)n(-c2nnc(NC(C)(C)C)nn2)n1 ?
G9a block: -16.4%; Tau ThT inhib: -12.3%; Sfp PPTase inh: 12.4%; Tau fibril FP: -1.4%; Coupling enz: -4.9; Tau fluor cs: -4.8%

What do the screens show for `C/C=C\C=C\C(=O)Nc1cccc(C2=NOC3(C2)C[C@@H](C(N)=O)N(C(=O)C(c2ccccc2)c2ccccc2)C3)c1` (some centres undefined)?
G9a block: inconclusive; Tau ThT inhib: inconclusive; Sfp PPTase inh: 17.8µM*; Tau fibril FP: -10.0%; Coupling enz: -4.0; Tau fluor cs: -16.1%

Results for Cc1ccc(NN2C(=O)C=C(c3ccccc3)C2=O)cc1 ?
G9a block: 10µM*; Tau ThT inhib: inconclusive; Sfp PPTase inh: 11.2µM*; Tau fibril FP: -12.7%; Coupling enz: 3.5; Tau fluor cs: -2.8%

Results for Cc1nc(CCNC(=O)CC2C(=O)NCCN2Cc2ccc(F)cc2)sc1C (centres undefined) ?
G9a block: 56.2µM*; Tau ThT inhib: -18.0%; Sfp PPTase inh: 31.6µM*; Tau fibril FP: -14.2%; Coupling enz: -5.9; Tau fluor cs: -8.7%

Results for COc1cc(OC)c2c(-c3ccccc3)cc(=O)oc2c1C(CCN1CCN(c2ccccc2)CC1)c1ccc(N(C)C)cc1 (centres undefined) ?
G9a block: inconclusive; Tau ThT inhib: 5.8%; Sfp PPTase inh: 1.1%; Tau fibril FP: 0.5%; Coupling enz: -0.1; Tau fluor cs: -12.5%

What do the screens show for `CCc1ccccc1Nc1cc(C(=O)NC2CCC(C)CC2)c2ccccc2n1` (centres undefined)?
G9a block: 0.3%[59 µM]; Tau ThT inhib: -3.4%; Tau fibril FP: -7.5%; Tau fluor cs: -17.1%

What do the screens show for `Cn1nccc1C(=O)Nc1ccc(OC(=O)c2ccnn2C)cc1`?
G9a block: 1.58µM*; Tau ThT inhib: -6.2%; Sfp PPTase inh: 12.5%; Tau fibril FP: 0.6%; Coupling enz: -1.1; Tau fluor cs: -5.4%

What do the screens show for `Cc1nc2c(c(=O)n1Cc1ccccc1Cl)c1nc3ccccc3nc1n2Cc1ccco1`?
G9a block: inconclusive; Tau ThT inhib: inconclusive; Sfp PPTase inh: 2.82µM*; Tau fibril FP: -11.5%; Coupling enz: 1.9; Tau fluor cs: -4.4%

How did C=CCc1cc(Cl)ccc1OCCNCCOC do in these assays?
G9a block: inconclusive; Tau ThT inhib: inconclusive; Sfp PPTase inh: -25.7%; Tau fibril FP: -13.8%; Coupling enz: 2.5; Tau fluor cs: -24.1%

What do the screens show for `O=C(NC1CCCC1)c1ccc(CSc2nc3ccncc3n2Cc2cccc(F)c2)cc1`?
G9a block: inconclusive; Tau ThT inhib: -5.3%; Tau fibril FP: -1.9%; Tau fluor cs: -8.4%

Results for N#Cc1cccc(N=c2ssnc2Cl)c1 ?
G9a block: 0.891µM*; Tau ThT inhib: 11.2µM*; Sfp PPTase inh: 7.94µM*; Tau fibril FP: inconclusive; Coupling enz: 3.7; Tau fluor cs: -18.0%

What do the screens show for `C[C@]12C[C@@](C)(C=C1/C=C/c1ccc(F)cc1)C(=O)C[C@H]2c1ccc(F)cc1`?
Tau ThT inhib: -0.3%; Sfp PPTase inh: -25.0%; Tau fibril FP: -3.4%; Coupling enz: -2.3; Tau fluor cs: -2.3%

How did C=CCn1c(C)cc(C(=O)CN2C(=O)NC3(CCCc4ccccc43)C2=O)c1C (centres undefined) do in these assays?
G9a block: 44.7µM*; Tau ThT inhib: -20.8%; Sfp PPTase inh: -5.8%; Tau fibril FP: -8.4%; Coupling enz: 0.5; Tau fluor cs: -18.6%

Results for CC(C)=CCC/C(C)=C/C=C/C(C)=C/C=C/C(C)=C/C=C/C=C(C)/C=C/C=C(C)/C=C/C=C(\C)CCC=C(C)C ?
G9a block: 20µM*; Sfp PPTase inh: inconclusive

How did Cc1ccc(CNC(=O)CN(C)S(=O)(=O)c2ccc3c(c2)n(C)c(=O)c(=O)n3C)cc1 do in these assays?
G9a block: -0.5%[0.0925 µM]; Sfp PPTase inh: 14.4%

Results for CC1=CC(c2ccccc2)n2nc(N3C(=O)C4CC=CCC4C3=O)nc2N1 (centres undefined) ?
G9a block: 25.1µM*; Tau ThT inhib: inconclusive; Sfp PPTase inh: 8.5%; Tau fibril FP: -11.6%; Coupling enz: 2.4; Tau fluor cs: -17.4%

How did COc1ccc(C2C=C(C34CC5CC(CC(C5)C3)C4)NC(=S)N2)cc1 (centres undefined) do in these assays?
G9a block: inconclusive; Tau ThT inhib: -9.7%; Sfp PPTase inh: 1.8%; Tau fibril FP: -4.8%; Coupling enz: 1.1; Tau fluor cs: -10.0%

How did COc1ccccc1C(CC(N)=O)c1ccco1 (centres undefined) do in these assays?
G9a block: 0.4%[12.7 µM]; Tau ThT inhib: 1.0%; Sfp PPTase inh: 0.3%; Tau fibril FP: 3.5%; Coupling enz: 3.6; Tau fluor cs: 4.9%

Results for COCCNC(=O)Cn1nc(N2CCN(c3ccccc3OC)CC2)ccc1=O ?
G9a block: 3.9%[59 µM]; Tau ThT inhib: 5.2%; Tau fibril FP: -5.5%; Tau fluor cs: 1.9%

How did N#Cc1ccc(CN2CCN(c3ccc(S(=O)(=O)N4CCCC4)cn3)CC2)cc1 do in these assays?
G9a block: -4.9%[59 µM]

How did COc1ccc(CN2CCNC(=O)C2CC(=O)NC2CCCC2)c(OC)c1 (centres undefined) do in these assays?
G9a block: -21.0%; Sfp PPTase inh: 5.3%

What do the screens show for `Cc1ccccc1NC(=O)CSC1=Nc2ccccc2C2=NC(Cc3ccccc3)C(=O)N12` (centres undefined)?
G9a block: -0.3%[12.7 µM]; Tau ThT inhib: -1.6%; Tau fibril FP: -2.1%; Tau fluor cs: -5.2%

Results for CC(=O)c1cc(C(=O)c2ccccc2)sc1Nc1ccccc1 ?
G9a block: 49.3%[59 µM]; Tau ThT inhib: inconclusive; Sfp PPTase inh: 79.4µM*; Tau fibril FP: -9.7%; Coupling enz: -3.9; Tau fluor cs: inconclusive

Results for CC(=O)c1ccc(NC(=O)Cn2c(=O)n(Cc3ccco3)c(=O)c3sc4ccccc4c32)cc1 ?
G9a block: -25.1%[59 µM]; Tau ThT inhib: 13.3%; Tau fibril FP: inconclusive; Tau fluor cs: 7.7%

Results for CCN(CC)c1ccc(/C=N/N2C(C)CCCC2C)c(O)c1 (centres undefined) ?
G9a block: 44.7µM*; Sfp PPTase inh: 1.6%; Coupling enz: 0.9

How did Cc1ccc(N=c2sc(C)c(C)n2C)cc1 do in these assays?
G9a block: 44.7µM*; Tau ThT inhib: -3.7%; Sfp PPTase inh: -8.9%; Tau fibril FP: inconclusive; Coupling enz: 5.3; Tau fluor cs: 3.9%

Results for C=COCCNC(=S)N1CCOCCOCCN(C(=S)NCCOC=C)CCOCC1 ?
G9a block: 15.1%[12.7 µM]; Tau ThT inhib: -2.4%; Sfp PPTase inh: 23.3%; Tau fibril FP: 6.8%; Coupling enz: 1.6; Tau fluor cs: -4.2%
